The campaign covered roughly 320,000 compounds. About 2,100 (0.66%) were called active. Inconclusive results (about 53%) are left out. The call rests on the fitted dose curve; in most records, active means well fitted inhibition curve with a large enough effect in the signal ratio, with a control signal flat (not every such curve was filed as active); inconclusive means small, poorly fitted or top-dose-only effect, or effect the other way, or a change in a side signal; inactive means flat fitted curve, though single readings scatter; the % refers to the signal ratio. For the sample, actives were picked, then their nearest neighbours and some compounds at random.
Potency means the concentration at half of the fitted maximal effect.

This experiment in a line: qHTS Assay for Lipid Storage Modulators in Drosophila S3 Cells.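 On cell number change: cells counted by Cell Tracker Red CMTPX staining in the red channel.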 On lipid storage change, negative = inhibition: on the % scale 0 is the no-effect control and ±100 the full control effect. Conditions: BODIPY lipid droplet fluorescence, 18-24 h, cells fed with added oleic acid; cell number change: measured here: cell count max response; series mostly up to 46.1 µM. In short, it runs like this: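 Laser-scanning cytometry quantifies lipid droplet accumulation (500–530 nm total intensity; droplet/cell object ratio) in oleic acid-fed (400 uM added) Drosophila S3 cells treated with a concentration series. 20 uM Triacsin C defined 100% inhibition.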
A general note: In qHTS, concentration-response curves come from the screen itself.
With `O=C(OCCOCCN=C1NS(=O)(=O)c2ccccc21)C1CC(=O)N(c2ccccc2)C1` (stereo not drawn), the Potency is 8.2 µM (active). With `Cc1ccc(-c2c(C(=O)N/N=C/c3cccs3)nnn2-c2nonc2N)cc1`, the Potency entry is “inactive” and the cell number change was -27.4%. As to `O=C(COC(=O)c1nc(Cl)c(Cl)c(Cl)c1Cl)NCc1ccccc1`, the Potency result is “inactive” and the cell number change was -8.84%. For `COc1ccc(S(=O)(=O)NC2CCCC2)cc1Cl`, the Potency entry was “inactive”. Take `Cc1nnc(NC(=O)CSc2ccc(-c3ccco3)nn2)s1`: the Potency result is “inactive” and the cell number change was 17.1%. Consider `COc1ccc(NC(=O)C2C(c3ccccc3)C2(Cl)Cl)cc1` (stereo not drawn), for which the Potency entry is “inactive” and the cell number change was 19.2%. `O=C(CC1Sc2ccccc2NC1=O)Nc1cccc(-c2nnc3n2CCCCC3)c1` (stereo not drawn): the Potency result is “inactive” and the cell number change amounted to 4.38%. The matching figures for `Cc1cccn2c(=O)c(/C=C(\C#N)S(=O)(=O)c3ccccc3)c(Oc3ccc(Cl)cc3)nc12`: “inactive” and -10.2%. `O=C(N/N=C/c1cn(-c2ccccc2)nc1-c1ccccc1)c1ccco1`: the Potency entry was “inactive”. For `COc1ccc(C2CC(c3cccs3)=NN2C(=O)COC(=O)C2CCCCC2)cc1OC` (stereo not drawn), the Potency result was “inactive”. As to `COc1ccc(NC2CCCN(C(=O)c3ccc4nc(C)c(C)nc4c3)C2)cc1OC` (stereo not drawn), the Potency result was “inactive”. As for `O=C(c1ccc(CS(=O)c2ccccc2Cl)o1)N1CCCCCC1` (stereo not drawn), the Potency result was “inactive” and the cell number change was found to be -21.2%. Take `COCCCNc1nnc(Cc2ccccc2)c2ccccc12`: the Potency result was “inactive” and the cell number change is -6.27%. As to `C[N+]1(CCCCSc2ccc(O)cc2)CCCCC1`, the Potency is 4.61 µM (active) and the cell number change was -4.93%. The matching figures for `CCOc1ccccc1CN1CCNC(=O)C1CC(=O)NCCc1ccccn1` (stereo not drawn): “inactive” and -15.8%. On to `CCOCCc1nnc(NC(=O)CCS(=O)(=O)c2ccccc2)s1`, for which the Potency entry was “inactive” and the cell number change is -12%. The matching figures for `O=C(NCc1ccccc1)C1CCCN1C(=O)Nc1ccccc1[N+](=O)[O-]` (stereo not drawn): 0.731 µM (active) and 14.7%. Turning to `COc1ccc(NS(=O)(=O)c2ccc(C)c(C(=O)N(C)Cc3ccc(OC)cc3OC)c2)cc1`, the lipid storage change, negative = inhibition is -11.3% [at 0.0737 µM] (inactive). Turning to `CCOC(=O)Cn1cc([N+](=O)[O-])c(OC)n1`, the Potency is 23.1 µM (active) and the cell number change was determined as -15%.

With `COc1ccc(/C=C2\SC(=S)N(CCCC(=O)N3CCN(C)CC3)C2=O)cc1`, the Potency entry is “inactive” and the cell number change is -9.52%. Take `CC1=CC(C)C2C(=O)N(O)C(=O)C2C1` (stereo not drawn): the Potency was 20.6 µM (active) and the cell number change is -17.9%. The matching figures for `O=C(NCCN1CCN(C(=O)c2ccc([N+](=O)[O-])cc2)CC1)C(=O)NCc1ccccc1`: “inactive” and -7.25%.

With `CN1CCN(c2nc(-c3cccnc3)nc3scc(-c4ccccc4)c23)CC1`, the Potency entry was “inactive”.

In the case of `CC(=O)N(C)c1ccc(NC(=O)c2ccc([N+](=O)[O-])cc2Cl)cc1`, the Potency entry is “inactive” and the cell number change is 1.5%. The matching figures for `CCOC(=O)C1=C(COc2ccccc2)NC(=O)NC1c1cccc([N+](=O)[O-])c1` (stereo not drawn): 9.2 µM (active) and 3.89%. The matching figures for `O=[N+]([O-])c1ccc2nc(C(O)C(O)c3nc4ccc([N+](=O)[O-])cc4[nH]3)[nH]c2c1` (stereo not drawn): “inactive” and 22.3%. The matching figures for `Cc1cccc(C)c1NC(=O)C(C)N1CCCC1` (stereo not drawn): “inactive” and 0.595%. On to `CCOC(=O)CN1C(=O)C(O)(c2c(C)[nH]c3ccccc23)c2ccccc21` (stereo not drawn), for which the Potency entry is “inactive” and the cell number change amounted to 8.53%.

Consider `CCOC(=O)N1CCN(C(=O)/C=C/c2c(C)nn(-c3ccc(F)cc3)c2Cl)CC1`, for which the Potency entry was “inactive” and the cell number change turned out to be -7.81%. Turning to `CC(C)/C(=N/Nc1ccccc1[N+](=O)[O-])c1ccccc1`, the Potency is 9.2 µM (active) and the cell number change is -12.6%. The matching figures for `O=C(CCN1C(=O)/C(=C\c2ccco2)SC1=S)Nc1ccc(C(=O)O)c(O)c1`: “inactive” and 1.15%. The matching figures for `Cc1cccc(-n2cc(-c3ccccc3)c3c(N4CCOCC4)ncnc32)c1`: “inactive” and 18.2%. The matching figures for `COc1ccc(-c2cc(C(=O)O)[nH]n2)cc1OC`: 18.4 µM (active) and -22.4%. Regarding `CN(C)S(=O)(=O)N1CCC(Oc2cccc(C(=O)NC3CCCCCC3)c2)CC1`, the Potency result is “inactive”.

Regarding `CCN(c1ccccc1)S(=O)(=O)c1c[nH]c2ccc([N+](=O)[O-])cc12`, the Potency was 5.8 µM (active) and the cell number change is -8.56%.

On to `Cc1nc(C)c(C(=O)NCCC(c2ccccc2)c2ccccc2)o1`, for which the Potency entry was “inactive” and the cell number change was -16.5%.

For `COc1ccc(CCNC(=O)CCOc2cc(C)ccc2C)cc1OC`, the Potency entry was “inactive” and the cell number change came to -23.2%. For the compound `CCc1cccc(NC(=S)N(CCN(C)C)C(C)c2ccncc2)c1` (stereo not drawn), the Potency entry was “inactive” and the cell number change is -2.18%. `NC(=O)C1CCN(CC(O)CSc2ccccc2)CC1` (stereo not drawn): the Potency entry is “inactive”. Regarding `Cc1ccc(S(=O)(=O)N2CCCCC2)cc1C(=O)N1CCN(c2ccccn2)CC1`, the Potency entry was “inactive”. The same measure, in the same setting: to `O=C(NCCc1ccccc1)/C(=C\c1ccc([N+](=O)[O-])cc1)NC(=O)c1ccco1` belongs “inactive”. Turning to `Cc1ccc(-c2nc3ccccc3[nH]2)cn1`, the Potency result is “inactive” and the cell number change came to 10.6%. The matching figures for `COC(=O)C1(C(F)(F)F)N=C(C(F)(F)F)Nc2ccc(Cl)cc21` (stereo not drawn): “inactive” and 5.94%. Regarding `COCCn1c(-c2ccccc2)nc(=S)c2c1CC(C)(C)OC2`, the Potency entry is “inactive”. Still for that read-out and setting: the same measure for `CCOC(=O)N1CCN(S(=O)(=O)N2CCCC(C(=O)NCCc3ccc(OCC)c(OCC)c3)C2)CC1` (stereo not drawn): 4.61 µM (active).

`O=C(Nc1ccc(S(=O)(=O)N2CCCCCC2)cc1)c1ccco1`: the Potency result is “inactive”. For `CC(C)c1c(C(=O)N/N=C/c2ccccc2OCc2c(F)cccc2Cl)nnn1-c1nonc1N`, the Potency result is “inactive”.

With `CCCS(=O)(=O)C/C(N)=N/OC(=O)c1ccccc1Cl`, the Potency result was “inactive” and the cell number change was -2.12%.

With `CN1CCN(C2=NC(=O)/C(=C/c3ccccc3OS(=O)(=O)c3ccccc3)S2)CC1`, the Potency entry was “inactive” and the cell number change was 6.94%.

`CN(Cc1ccccc1)c1nnc(N)s1`: the Potency entry is “inactive” and the cell number change was -2.39%. The matching figures for `COCCNCC(=O)C12CC3CC(CC(C3)C1)C2`: 16.4 µM (active) and -15%.

On to `Cc1cc(C)cc(NC(=O)CSc2ccc(-c3ccccn3)nn2)c1`, for which the Potency result was “inactive” and the cell number change is 2.31%. The matching figures for `O=C(O)c1ccc(CNC(=O)c2ccc(S(=O)(=O)N3CCCCC3)cc2)cc1`: “inactive” and -13.8%. For the compound `CC(C)(Cc1nc2ccccc2[nH]1)C(=O)O`, the Potency was 23.1 µM (active) and the cell number change is -19.5%. The matching figures for `Cc1cc(C)c(S(=O)(=O)N(C)c2ccccc2)c(C)c1`: “inactive” and -0.745%. For the compound `CC(C)(C)c1ccc(S(=O)(=O)/N=C2\C=C(NS(=O)(=O)c3ccccc3)C(=O)c3ccccc32)cc1`, the Potency result was “inactive” and the cell number change is -1.8%. The matching figures for `O=C1C2CCCN2C(c2cccs2)N1c1ccc(Cl)cc1` (stereo not drawn): “inactive” and 6.57%. The matching figures for `CCN(CC)S(=O)(=O)c1cccc(-c2nnc(SCC(=O)c3cc(C)n(C4CC4)c3C)o2)c1`: “inactive” and 13.6%. The matching figures for `COc1ccc(N2C(=O)C3CCCN3C2=S)cc1` (stereo not drawn): “inactive” and 13%.
